Hits are enriched below; roughly 1.5% of the tested compounds scored in any of these assays.
DAT uptake mod = changed human dopamine transporter uptake under cocaine IC80. actives 1.3% (n = 110,000). Q01959. LLC-PK1 hDAT cells, [14C]-dopamine uptake with cocaine IC80; actives deviate in either direction. AID 449768. B-score at 10 µM;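 active means Z score or B-score, a plate-position-corrected score, falls beyond the plate's 99.7% confidence bounds, in either direction; inactive means both scores lie inside the 99.7% bounds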
Target sequence (Q01959 whole entry, looked up): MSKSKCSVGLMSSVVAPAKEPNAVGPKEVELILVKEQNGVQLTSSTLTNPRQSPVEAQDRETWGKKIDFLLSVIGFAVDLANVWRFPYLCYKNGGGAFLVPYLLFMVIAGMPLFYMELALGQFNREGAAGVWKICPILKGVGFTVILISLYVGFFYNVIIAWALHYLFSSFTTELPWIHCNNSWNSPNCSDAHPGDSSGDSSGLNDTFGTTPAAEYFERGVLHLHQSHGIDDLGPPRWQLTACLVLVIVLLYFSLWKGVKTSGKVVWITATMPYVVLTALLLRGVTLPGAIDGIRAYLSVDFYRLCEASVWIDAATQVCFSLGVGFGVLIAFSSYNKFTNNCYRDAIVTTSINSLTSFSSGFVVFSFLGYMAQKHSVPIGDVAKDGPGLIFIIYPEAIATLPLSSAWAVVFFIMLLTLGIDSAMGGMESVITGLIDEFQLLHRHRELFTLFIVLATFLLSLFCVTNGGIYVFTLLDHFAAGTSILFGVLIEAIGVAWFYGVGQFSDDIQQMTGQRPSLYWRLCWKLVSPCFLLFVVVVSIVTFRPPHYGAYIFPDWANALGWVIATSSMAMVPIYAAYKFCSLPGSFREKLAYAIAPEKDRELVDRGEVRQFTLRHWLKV
MRP reversal = compounds reversing MRP-mediated drug resistance; differential viability (reversal), % at 10 µM; AID 602; actives 0.04% (n = 85,000); H69AR cells + 2 uM doxorubicin, CellTiter-Glo, 72 h;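 active means viability drop by adding the cancer drug above about 55%, with treated viability meeting a 40% cutoff, limit read from the data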;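 further: larger differential means the compound sensitizes cells more to doxorubicin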
MRP-1 activ = MRP-1 activation | H69AR cells + doxorubicin, viability rescue, CellTiter-Glo | viability increase, % at 10 µM | actives 0.61% (n = 140,000) | AID 799;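 active means viability gain under doxorubicin at or above a set limit, the compound median plus 3 SD, cut at about 4.7% in these data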;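 further: MRP-1 overexpressing cells given doxorubicin 25 µM after compound pretreatment; 18-22 h compound pretreatment then 72 h with doxorubicin before readout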
Large screens that a line does not name were inactive.

CC(C)(C)c1ccc(Cn2nnc3c(=O)[nH]c(C4CCCN(C(=O)Cc5cccs5)C4)nc32)cc1 (centres undefined)	none
O=C1CC(N2CCN(c3nc4ccccc4s3)CC2)C(=O)N1c1cccc(F)c1 (centres undefined)	none
CCOC(=O)C1=C(C)Nc2sc(C(=O)c3ccc(F)cc3)c(N)c2C1c1ccc(C(=O)OC)cc1 (centres undefined)	none (no result: DAT uptake mod, MRP reversal)
O=C(NC(=S)Nc1ccc(CN2CCOCC2)cc1)c1ccc([N+](=O)[O-])cc1	none (no result: DAT uptake mod, MRP reversal)
Cc1nn(C)cc1CNC(=O)c1ccc(F)cc1	none (no result: DAT uptake mod, MRP reversal)
COc1ccc2cc3cc(C(=O)Nc4cc(OC)c(OC)c(OC)c4)oc3nc2c1	none
COc1ccc(-c2c(C#N)c(N)nc3sc(C(=O)c4ccccc4)c(N)c23)cc1	MRP-1 activ 11.5 (no result: DAT uptake mod, MRP reversal)
CN1CCN(c2ccccc2NC(=O)c2cccc(OCc3ccccc3)c2)CC1	none
CN1CCN(/N=C/c2cccc(Cl)c2Cl)CC1	none (no result: DAT uptake mod, MRP reversal)
COc1cc(/C=N/NC(=S)Nc2cccc(C(=O)O)c2)cc(OC)c1OC	MRP-1 activ 4.8 (no result: DAT uptake mod, MRP reversal)
CC12CCC(C(=O)N(CSC(=S)N/N=C\c3ccccc3Cl)C1=O)C2(C)C (centres undefined)	none
CCN1CCN(c2ncnc3c2oc2nc(C(C)C)c4c(c23)CCC4)CC1	none (no result: DAT uptake mod, MRP-1 activ)
CC(C)(C)OC(=O)N1CCN(C(=O)[C@H](Cc2ccc(O)cc2)n2cc(CCO)nn2)CC1	none (no result: MRP reversal, MRP-1 activ)
CCCC1S/C(=N/N=C/c2ccc(OC)cc2)N(Cc2ccc(OC)cc2)C1=O (centres undefined)	none
CCCc1[nH]n(-c2nc3ccccc3s2)c(=O)c1C=NCCN1CCOCC1	none
CCCC(=O)c1ccc(N2CCC(C)CC2)c(F)c1	none (no result: DAT uptake mod, MRP reversal)
Cc1ccc(C(=O)N2CCN(c3ncnc4c3cnn4-c3ccccc3)CC2)cc1	none (no result: MRP-1 activ)
CCN=C1SC(CC(=O)NCCc2ccc(OC)cc2)C(=O)N1CC (centres undefined)	none (no result: MRP reversal)
CNC(=S)Nc1ccc(C23CC4CC(CC(C4)C2)C3)cc1	MRP-1 activ 5.2 (no result: DAT uptake mod, MRP reversal)
Cc1cccc(N(CC(=O)NC2CCCC2)C(=O)CCCC(=O)Nc2ccccn2)c1	none
CCOC(=O)C(Oc1ccc2c(-c3ccccc3)cc(=O)oc2c1C)c1ccccc1 (centres undefined)	MRP-1 activ 4.7 (no result: DAT uptake mod, MRP reversal)
O=C(NC1CC2CCCC(C1)N2Cc1ccco1)NC12CC3CC(CC(C3)C1)C2 (centres undefined)	DAT uptake mod -7.42
Cc1cccc(OCCNC(=O)c2cccc(Oc3ccc(C(F)(F)F)cc3[N+](=O)[O-])c2)c1	none (no result: DAT uptake mod, MRP reversal)
CC(=O)NCCC(=O)Nc1ccc(C)c(F)c1	none
CCCC1(C(=O)O)NC(c2ccccc2O)C2C(=O)N(Cc3ccccc3)C(=O)C21 (centres undefined)	none
CCOc1ccc(NCc2nnc(SCc3ccccc3Cl)n2-c2ccccc2)cc1	DAT uptake mod -12 (no result: MRP reversal)
Cc1ccc(C)c(/C(O)=C2\C(=O)C(=O)N(CCCn3ccnc3)C2c2ccncc2)c1 (centres undefined)	MRP-1 activ 7.3
Cc1cc(F)ccc1NCc1cc2c(cc1[N+](=O)[O-])OCO2	DAT uptake mod -8.02 (no result: MRP reversal)
Cc1ccc(NC(=O)CCNC(=O)c2ccc(Cl)cc2)cc1F	MRP-1 activ 5.4 (no result: DAT uptake mod, MRP reversal)
COc1ccc(C)cc1S(=O)(=O)N(CC(=O)Nc1cccc([N+](=O)[O-])c1)c1ccc(C)c(C)c1	none (no result: DAT uptake mod, MRP reversal)
CC[C@H](C)/C=C/C1=CC2=C(Cl)C(=O)[C@@]3(C)OC(=O)C(C(=O)[C@H](C)[C@@H](C)O)=C3C2=CO1	none (no result: MRP reversal, MRP-1 activ)
COc1ccc(-c2[nH]c(-c3ccc(F)cc3)nc2SCC(=O)NC2CCCC2)cc1	none (no result: MRP reversal)
CCOC(=O)c1cc(CC)sc1NC(=O)c1cc(OC)c(OC)c(OC)c1	none
CCOc1ccccc1NC(=O)CN1CCC(NC(=O)c2ccccc2)CC1	none
CC(=O)Nc1ccc(NC(=O)COC(=O)c2c(C)nn(-c3ccccc3)c2C)cc1	none (no result: DAT uptake mod, MRP reversal)
CC(C)(C)c1ccc(Cn2nnc3c(=O)[nH]c(C4CCN(C(=O)Cc5cccs5)CC4)nc32)cc1	DAT uptake mod 3.27
COc1ccc(OC)c(NC(=O)C(CCS(C)(=O)=O)NC(C)=O)c1 (centres undefined)	DAT uptake mod 4.26
CC1CC(C)(C)N(C(=O)CSc2ccc(-c3ccc(F)cc3)nn2)c2ccccc21 (centres undefined)	none (no result: MRP reversal)
COc1cc(C(CCN2CCCC2)c2c(OC)cc(OC)c3c(-c4ccccc4)cc(=O)oc23)cc(OC)c1OC (centres undefined)	none (no result: MRP reversal, MRP-1 activ)
CCCC1S/C(=N/N=C/c2ccc(OC)cc2)N(Cc2ccccc2)C1=O (centres undefined)	MRP-1 activ 6.0
Cc1csc(NC(=O)c2cc3c(s2)CCCC3)n1	DAT uptake mod 3.2
Cc1cc(C)c2c(c1)-c1cc(C)nn1C(c1ccc3c(c1)OCO3)N2 (centres undefined)	none
O=C(CCCc1c[nH]c2ccccc12)Nc1ccc2ccccc2c1	none (no result: DAT uptake mod, MRP reversal)
O=C(c1cc2ccccc2oc1=O)N(c1ccc(Cl)cc1)C1C=CS(=O)(=O)C1 (centres undefined)	none (no result: DAT uptake mod, MRP reversal)
CN(C)S(=O)(=O)c1ccc(C(=O)Nc2nc(-c3cc4ccccc4o3)cs2)cc1	none (no result: DAT uptake mod, MRP reversal)
CSc1nc2c(ccc3ccccc32)o1	MRP-1 activ 4.9
COc1cc(/C=N/NC(=O)/C(=C\c2ccc([N+](=O)[O-])cc2)NC(=O)c2ccccc2)cc(OC)c1O	none
COc1ccc2cc3cc(C(=O)NC(C)C)oc3nc2c1	DAT uptake mod -8.18
CN(CC1CCCO1)S(=O)(=O)c1ccc(C(=O)Nc2nc(-c3ccccn3)cs2)cc1 (centres undefined)	DAT uptake mod 2.7
O=C(Nc1ccon1)c1cc2c(s1)CCCCCC2	none
CC(C)C[C@H](NC(=O)c1[nH]cnc1C(=O)Nc1ccccc1)C(=O)OC(C)(C)C	none (no result: MRP reversal, MRP-1 activ)
Cc1nc(SCCO)c2oc3ccccc3c2n1	none
CN1CCN(CC(=O)Nc2nc(-c3ccccc3)cs2)CC1	none (no result: DAT uptake mod)
CCOC(=O)C(C)c1ccc2cc(OC)ccc2c1 (centres undefined)	DAT uptake mod -4.22
COc1ccc(Br)cc1S(=O)(=O)n1ccnc1C	DAT uptake mod 2.66
O=C1[C@H]2[C@@H](C(=O)N1c1cc(Cl)cc(Cl)c1)[C@]1(C(=O)Nc3ccccc31)N1CCC[C@@H]21	DAT uptake mod 3.75
COc1cc(/C=N/Nc2ccc3ccccc3c2)ccc1OC(=O)c1ccco1	none (no result: DAT uptake mod, MRP reversal)
Cc1csc(NC(=O)c2cc3c(s2)CCCCC3)n1	none
S=C(c1ccc(-c2ccccc2Cl)o1)N1CCCCC1	MRP-1 activ 5.3 (no result: DAT uptake mod, MRP reversal)
CN1CCN(c2ccccc2NC(=O)c2ccc(-c3ccccc3)cc2)CC1	DAT uptake mod 4.9
COc1ccc(-n2c(CNc3ccc(C)cc3)nnc2SCc2ccccc2)cc1	none (no result: DAT uptake mod, MRP reversal)
C(=N\c1nc2ccccc2[nH]1)/c1cccs1	none
Cc1cc(C(=O)NCCC(c2ccccc2)c2ccccc2)c(C)o1	none (no result: MRP reversal)
Cc1cc2cc(CN(C(=O)C3CC3)C3CCCC3)c3nnnn3c2cc1C	DAT uptake mod 2.89
CC(O)Cc1cn([C@@H](CCCCNC(=O)OC(C)(C)C)C(=O)N2CCN(C(=O)OC(C)(C)C)CC2)nn1 (some centres undefined)	none (no result: MRP reversal, MRP-1 activ)
CCCn1c(SCc2ccon2)nc2ccccc2c1=O	none
CCCCn1c(=O)c(CCC(=O)OCC(=O)Nc2ccc(F)c(Cl)c2)nc2ccccc21	none (no result: DAT uptake mod, MRP reversal)

Compound activity deposited in PubChem BioAssay by several laboratories.
